{
  "source": "paper PMC4336329",
  "about": "(PLoS ONE, 2015)",
  "note": "Out of some 310,000 compounds screened, about 14,000 (4.5%) showed an effect of 50% or more. The effect is printed as a negative number. The entries come from a sample that favours strong results as a whole.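 Also: peak tail current of the secondary pulse compared with the same well before compound.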",
  "data": [
    {"target": "human ether-à-go-go-related gene (hERG) potassium channel (human, UniProt Q12809)", "sequence (Q12809 whole entry, looked up)": "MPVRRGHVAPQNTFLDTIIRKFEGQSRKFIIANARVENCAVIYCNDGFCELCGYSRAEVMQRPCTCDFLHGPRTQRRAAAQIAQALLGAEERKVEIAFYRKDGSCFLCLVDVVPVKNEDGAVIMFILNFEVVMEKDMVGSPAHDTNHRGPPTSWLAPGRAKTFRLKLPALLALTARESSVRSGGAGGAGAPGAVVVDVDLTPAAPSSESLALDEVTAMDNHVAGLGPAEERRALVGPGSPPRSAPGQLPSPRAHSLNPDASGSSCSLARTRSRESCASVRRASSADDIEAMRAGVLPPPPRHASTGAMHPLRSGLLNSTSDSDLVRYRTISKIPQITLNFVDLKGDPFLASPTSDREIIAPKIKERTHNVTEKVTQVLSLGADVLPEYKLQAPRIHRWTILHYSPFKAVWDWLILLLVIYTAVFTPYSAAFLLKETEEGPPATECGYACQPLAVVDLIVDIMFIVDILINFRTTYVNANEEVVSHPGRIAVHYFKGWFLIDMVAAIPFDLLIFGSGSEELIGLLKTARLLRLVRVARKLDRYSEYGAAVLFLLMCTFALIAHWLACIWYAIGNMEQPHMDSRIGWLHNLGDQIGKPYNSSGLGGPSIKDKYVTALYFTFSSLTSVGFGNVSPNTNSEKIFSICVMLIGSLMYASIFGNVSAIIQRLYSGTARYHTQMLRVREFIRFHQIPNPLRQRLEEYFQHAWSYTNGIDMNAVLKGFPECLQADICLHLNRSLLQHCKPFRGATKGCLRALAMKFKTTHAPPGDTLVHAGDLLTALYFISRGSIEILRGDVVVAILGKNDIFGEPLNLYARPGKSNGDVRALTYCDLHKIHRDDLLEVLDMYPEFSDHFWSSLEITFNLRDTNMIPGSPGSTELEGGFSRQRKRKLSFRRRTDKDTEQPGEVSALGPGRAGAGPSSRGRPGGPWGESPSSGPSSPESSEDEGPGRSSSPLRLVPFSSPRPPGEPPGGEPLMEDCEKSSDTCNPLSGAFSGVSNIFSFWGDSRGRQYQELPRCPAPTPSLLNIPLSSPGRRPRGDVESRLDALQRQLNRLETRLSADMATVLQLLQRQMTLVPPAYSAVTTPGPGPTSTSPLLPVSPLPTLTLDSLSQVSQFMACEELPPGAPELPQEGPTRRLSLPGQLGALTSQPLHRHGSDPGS", "experiment": "primary screen, population patch clamp on CHO cells stably expressing hERG; higher = less effect of the substance", "units": {"hERG current change (%, negative = inhibition) at 10uM": "%"}, "values": [
      {"smiles": "CCOC(=O)N1CCC(n2c(SCC(=O)NCc3ccccc3)nc3ccccc3c2=O)CC1", "hERG current change (%, negative = inhibition) at 10uM": -46.6},
      {"smiles": "COc1cc(S(=O)(=O)N2CCN(C)CC2)c(OC)cc1Cl", "hERG current change (%, negative = inhibition) at 10uM": 13.2},
      {"smiles": "COc1ccc(-c2nc(CN3CCC(C(=O)N4CCOCC4)CC3)c(C)o2)cc1OC", "hERG current change (%, negative = inhibition) at 10uM": -6.54},
      {"smiles": "Cl.N=c1n(CCN2CCCCC2)c2ccccc2n1CC(O)c1cccc(Br)c1", "note": "(centres unmarked)", "hERG current change (%, negative = inhibition) at 10uM": -63.2},
      {"smiles": "C/C(=N\\Nc1ncnc2sc(C)c(C)c12)c1ccccn1", "hERG current change (%, negative = inhibition) at 10uM": -35.5},
      {"smiles": "CCN=C1S/C(=C\\c2cn(C(C)=O)nc2-c2ccccc2)C(=O)N1CC", "hERG current change (%, negative = inhibition) at 10uM": 8.23},
      {"smiles": "O=C(c1cc(-c2ccc(Cl)cc2)nc2ccccc12)N1CCC1", "hERG current change (%, negative = inhibition) at 10uM": -59.7},
      {"smiles": "Cl.O=C(NCCN1CCCC1)c1cccc(Cl)c1", "hERG current change (%, negative = inhibition) at 10uM": -51.6},
      {"smiles": "CCOC(=O)C1CCCN(C(=O)c2cn(CC)c3ccc(S(=O)(=O)N(C)C)cc3c2=O)C1", "note": "(centres unmarked)", "hERG current change (%, negative = inhibition) at 10uM": 11.9},
      {"smiles": "Cc1ccc(CSc2nnc(-c3cccc(S(=O)(=O)N4CCOCC4)c3)n2CC(C)C)cc1", "hERG current change (%, negative = inhibition) at 10uM": -29.5},
      {"smiles": "CCOc1ccc(C(NC(=O)CC)c2c(O)ccc3ccccc23)cc1", "note": "(centres unmarked)", "hERG current change (%, negative = inhibition) at 10uM": -7.96},
      {"smiles": "O=C(NNC(=O)C12CC3CC(CC(Cl)(C3)C1)C2)c1csc(N2CCOCC2)n1", "hERG current change (%, negative = inhibition) at 10uM": -1.63},
      {"smiles": "CCN(c1ccccc1)S(=O)(=O)c1cc2c(cc1C)n(C)c(=O)c(=O)n2C", "hERG current change (%, negative = inhibition) at 10uM": -32},
      {"smiles": "Cc1cccc(C(=O)Nc2cccc(C(=O)Nc3cc(C)ccn3)c2)c1", "hERG current change (%, negative = inhibition) at 10uM": 7.29},
      {"smiles": "Cc1ccc(N2CCN(CC(O)COc3cccc(C)c3)CC2)cc1", "note": "(centres unmarked)", "hERG current change (%, negative = inhibition) at 10uM": -55.1},
      {"smiles": "COc1cccc(CC2(CO)CCN(C(=O)NCCc3ccccc3)CC2)c1", "hERG current change (%, negative = inhibition) at 10uM": 0.136},
      {"smiles": "COCCNC(=O)Cn1cc(/C=C2\\C(=O)NC(=O)N(c3ccccc3F)C2=O)c2ccccc21", "hERG current change (%, negative = inhibition) at 10uM": 17},
      {"smiles": "O=C(Nc1ccccc1F)C(=O)c1cn(CC(=O)N2CCCCC2)c2ccccc12", "hERG current change (%, negative = inhibition) at 10uM": 13.8},
      {"smiles": "C=Cc1ccc(C(=O)N2CCCC(CCC(=O)N3CCN(c4ccccn4)CC3)C2)cc1", "note": "(centres unmarked)", "hERG current change (%, negative = inhibition) at 10uM": -4.57},
      {"smiles": "CCN(CC)C(=O)C1CCCN(c2ccccc2[N+](=O)[O-])C1", "note": "(centres unmarked)", "hERG current change (%, negative = inhibition) at 10uM": -1.67},
      {"smiles": "COc1ccc(S(=O)(=O)N2CCCCC2)cc1NC(=O)CSc1ncnc2ccccc12", "hERG current change (%, negative = inhibition) at 10uM": -51.2},
      {"smiles": "O=[N+]([O-])c1cccnc1NCCc1ccccc1", "hERG current change (%, negative = inhibition) at 10uM": -18.9},
      {"smiles": "CCn1cc(S(=O)(=O)Nc2nc3ccc(OC)cc3s2)cn1", "hERG current change (%, negative = inhibition) at 10uM": 19.7},
      {"smiles": "CCC(C)c1ccc(NC(=S)NC(C)C2CCCO2)cc1", "note": "(centres unmarked)", "hERG current change (%, negative = inhibition) at 10uM": -6.84},
      {"smiles": "COC(=O)CNC(=O)C1CCN(S(=O)(=O)c2cnc[nH]2)CC1", "hERG current change (%, negative = inhibition) at 10uM": -1.84},
      {"smiles": "Cc1cc(C)c2c(n1)SCC(=O)N2CC(=O)Nc1cc(F)ccc1F", "hERG current change (%, negative = inhibition) at 10uM": -7.16},
      {"smiles": "O=C(COc1ccc2c3c(c(=O)oc2c1)CCCC3)NC(Cc1ccc(Cl)cc1)C(=O)O", "note": "(centres unmarked)", "hERG current change (%, negative = inhibition) at 10uM": 5.92},
      {"smiles": "COc1ccccc1C(CC(=O)Nc1nccs1)c1ccco1", "note": "(centres unmarked)", "hERG current change (%, negative = inhibition) at 10uM": 2.68},
      {"smiles": "Cc1ccc(S(=O)(=O)N2CCC(N3CCC(C)CC3)CC2)cc1", "hERG current change (%, negative = inhibition) at 10uM": -29.1},
      {"smiles": "NC(=O)C1CCCN(C(=O)c2ccc3nc(Cc4cccc(Cl)c4)oc3c2)C1", "note": "(centres unmarked)", "hERG current change (%, negative = inhibition) at 10uM": -11.5},
      {"smiles": "CCCCCc1cc(=O)oc2c(C(CCN3CCCC3)c3ccc(N(C)C)cc3)c(OC)cc(OC)c12", "note": "(centres unmarked)", "hERG current change (%, negative = inhibition) at 10uM": -57.5},
      {"smiles": "COC(=O)c1ccc2c(=O)n(Cc3ccc(C(=O)NCCCN4CCC(C)CC4)cc3)c(=S)[nH]c2c1", "hERG current change (%, negative = inhibition) at 10uM": 7.54},
      {"smiles": "CC(C)CCC(CCN1CCOCC1)c1ccc2c(c1)OCO2.Cl", "note": "(centres unmarked)", "hERG current change (%, negative = inhibition) at 10uM": -72.9},
      {"smiles": "CCN(CC)S(=O)(=O)c1ccc(NC(=O)c2cc(C(=O)OC)cc([N+](=O)[O-])c2)cc1", "hERG current change (%, negative = inhibition) at 10uM": 10.3},
      {"smiles": "Cc1cc(C)cc(N2CCCC2=O)c1", "hERG current change (%, negative = inhibition) at 10uM": 16.3},
      {"smiles": "COc1ccc(/C=C/C(=O)NC2CCN(Cc3ccccc3)CC2)cc1OC", "hERG current change (%, negative = inhibition) at 10uM": -29},
      {"smiles": "Cc1ccc(/C=C(\\NC(=O)c2ccc(C)cc2)C(=O)NCCCn2ccnc2)cc1", "hERG current change (%, negative = inhibition) at 10uM": -84.9},
      {"smiles": "CN1/C(=C\\C=Nc2ccc3ccccc3c2)C(C)(C)c2ccccc21", "hERG current change (%, negative = inhibition) at 10uM": -74.8},
      {"smiles": "COC(=O)C1=CN(c2ccc(Cl)cc2)C=C(C(=O)OC)C1c1ccc([N+](=O)[O-])cc1", "hERG current change (%, negative = inhibition) at 10uM": 16.2},
      {"smiles": "C[C@]12CC[C@H]3[C@@H](CC[C@]4(O)C[C@@H](O)CC[C@]34C=O)[C@@]1(O)CC[C@@H]2C1=CC(=O)OC1", "hERG current change (%, negative = inhibition) at 10uM": 14},
      {"smiles": "O=c1[nH]c(Sc2ccc([N+](=O)[O-])cc2[N+](=O)[O-])nc2ccccc12", "hERG current change (%, negative = inhibition) at 10uM": 9.99},
      {"smiles": "Cc1ccc(C(=O)NC2CCCC(C)C2C)cc1S(=O)(=O)N1CCCCC1", "note": "(centres unmarked)", "hERG current change (%, negative = inhibition) at 10uM": -20.6},
      {"smiles": "CC1=C(/C=C/c2ccccc2)CCN(C)C1.Cl", "hERG current change (%, negative = inhibition) at 10uM": -24.6},
      {"smiles": "Cc1cc(C)c(NC(=O)CCCOC(=O)C2=COCCO2)c(C)c1", "hERG current change (%, negative = inhibition) at 10uM": 16.1},
      {"smiles": "Cc1ccc(S(=O)(=O)N2CCOCC2)cc1NC(=O)COC(=O)CCn1c(C)csc1=O", "hERG current change (%, negative = inhibition) at 10uM": 2.85},
      {"smiles": "Cc1cc(N2CCN(c3ccccc3Cl)CC2)n2cc(-c3ccccc3)nc2n1", "hERG current change (%, negative = inhibition) at 10uM": -53.9},
      {"smiles": "Cc1ccc(C(=O)Nc2cccnc2N2CCN(C)CC2)cc1", "hERG current change (%, negative = inhibition) at 10uM": -5.47},
      {"smiles": "C=CCc1ccc(OCCOCCN(C)C)c(OC)c1.O=C(O)C(=O)O", "hERG current change (%, negative = inhibition) at 10uM": -27.5},
      {"smiles": "CCC(C)Sc1nc2c(c(=O)[nH]c(=O)n2C)n1Cc1ccc(Cl)cc1", "note": "(centres unmarked)", "hERG current change (%, negative = inhibition) at 10uM": 1.92},
      {"smiles": "COc1cccc(S(=O)(=O)N2CCN(c3ccccc3F)CC2)c1", "hERG current change (%, negative = inhibition) at 10uM": -6.35},
      {"smiles": "O=C(c1ccccc1)N1CCN(c2ccc([N+](=O)[O-])cc2-n2cccc2)CC1", "hERG current change (%, negative = inhibition) at 10uM": -54.5},
      {"smiles": "O=C1NC2(CCCCCC2)C(=O)N1Cc1ccc(Br)cc1", "hERG current change (%, negative = inhibition) at 10uM": 4.06},
      {"smiles": "O=C(NC1CC2CCCC(C1)N2Cc1ccccc1)c1ccc([N+](=O)[O-])cc1", "note": "(centres unmarked)", "hERG current change (%, negative = inhibition) at 10uM": -81}
    ]}
  ]
}
